A selection: hits, their analogues and other compounds. The true share with any hit is near 4.2%.
DAX1 StAR inh – inhibitors of DAX1 repression of SF-1 activated StAR promoter; HEK293T StAR-luciferase reporter, SF-1/DAX-1 repression relief; inhibition, % at 6.8 µM; actives 1.1% (n = 370,000);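 active = inhibition above the mean over all tested compounds plus 3 SD, cut at about 3.6% in these data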;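 note: 0% = DAX-1 cells with DMSO and 100% = cells lacking DAX-1 with DMSO; higher inhibition means more luminescence from relief of DAX-1 repression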
hcDAF12 agonist – activators of H. contortus DAF-12 nuclear receptor. AID 652067. activation, % at 6.8 µM. HEK293 hcDAF-12 lit1-tk-luc reporter, luminescence; 0% DMSO, 100% Δ7-dafachronic acid. actives 1.4% (n = 370,000);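 active = activation above the mean of all tested compounds plus 3 SD, cut at about 5.5% in these data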;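 note: 100% = response to 3 µM Δ7-dafachronic acid high control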
SMARCA2 act – activators of SMARCA2 function; AID 652017; actives 1% (n = 370,000); MG213 cells, MMTV-luciferase reporter, dexamethasone, overnight; activation, % at 9.1 µM; in the data active = activation above about 7.8%;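 note: 0% = vehicle wells and 100% = reference activator wells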
hgDAF12 agonist – agonists of H. glycines DAF-12 nuclear receptor; activation, % at 6.8 µM; actives 1.8% (n = 370,000); HEK293 GAL4-hgDAF12 UAS-luciferase reporter, agonist luminescence; normalized to butyrate control;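 active = activation above a cutoff set at the mean of all screened compounds plus 3 SD, cut at about 10% in these data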;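 note: 0% = DMSO wells and 100% = sodium butyrate wells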
ssDAF-12 act – S. stercoralis DAF-12 activation, primary screen. actives 1% (n = 370,000). AID 652126. activation, % at 6.8 µM. HEK293 ssDAF-12/GRIP1 lit1-tk-luc reporter, luminescence; % of 3 µM dafachronic acid response;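 active = activation above the mean over all tested compounds plus 3 SD, cut at about 0.9% in these data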;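 note: 0% = DMSO-only wells and 100% = 3 µM delta7-dafachronic acid wells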
An asterisk follows results filed as active; ! = a repeat was not active.

What do the screens show for `CCN(CC)C(=O)CC[C@H]1CC[C@]2(CCCN(Cc3ccc(N(C)C)cc3)C2)O1`?
DAX1 StAR inh: 0.2; hcDAF12 agonist: -1.3; SMARCA2 act: -3.2; hgDAF12 agonist: -0.3; ssDAF-12 act: -0.8

How did C[N+](C)(C)CCOC(=O)CCC(=O)OCC[N+](C)(C)C do in these assays?
DAX1 StAR inh: 0.6; hcDAF12 agonist: -1.0; SMARCA2 act: -3.3; hgDAF12 agonist: 11.1*!; ssDAF-12 act: -0.7

How did CN(C)c1ccc(-c2csc(C(O)(c3ccccc3)C(F)(F)F)n2)cc1 (stereo not drawn) do in these assays?
DAX1 StAR inh: 0.0; hcDAF12 agonist: 1.1; SMARCA2 act: 2.2; hgDAF12 agonist: -0.8; ssDAF-12 act: -0.5

How did CCOC(=O)[C@]12CCCC=C1N(Cc1ccc3c(c1)OCO3)C(=O)[C@H](CC(=O)NCCCCc1ccccc1)C2 do in these assays?
DAX1 StAR inh: -0.5; hcDAF12 agonist: -2.7; SMARCA2 act: -3.2; hgDAF12 agonist: -0.1; ssDAF-12 act: -1.2

How did Clc1ccc(OCc2nn[nH]n2)cc1 do in these assays?
DAX1 StAR inh: -0.5; hcDAF12 agonist: 1.6; SMARCA2 act: 0.2; hgDAF12 agonist: -0.1; ssDAF-12 act: -1.2

What do the screens show for `CC(C)CNC(=O)OCc1cn(Cc2cccc(Cl)c2)nn1`?
DAX1 StAR inh: 0.0; hcDAF12 agonist: -1.6; SMARCA2 act: -0.8; hgDAF12 agonist: -4.0; ssDAF-12 act: -1.1

How did CN1C(=O)[C@@]2(O[C@H]3C=CC=CN3C3=C2C(=O)CCC3)c2cccc(Br)c21 do in these assays?
DAX1 StAR inh: -0.8; hcDAF12 agonist: -2.0; SMARCA2 act: -5.3; hgDAF12 agonist: -1.7; ssDAF-12 act: 0.9*

How did COc1ccc(CNC[C@H]2O[C@@H](n3ccc(=O)[nH]c3=O)[C@H](O)[C@@H]2O)cc1OC do in these assays?
DAX1 StAR inh: -0.8; hcDAF12 agonist: 0.4; SMARCA2 act: 1.4; hgDAF12 agonist: -3.9; ssDAF-12 act: -1.1

Results for O=S(=O)(CC(O)COc1ccccc1Cl)c1ccccc1 (stereo not drawn) ?
DAX1 StAR inh: 0.5; hcDAF12 agonist: 0.2; SMARCA2 act: 2.7; hgDAF12 agonist: 1.9; ssDAF-12 act: -0.8

What do the screens show for `CC(=O)c1cccc(S(=O)(=O)Nc2cccc(S(=O)(=O)NC3=NCCC3)c2)c1`?
DAX1 StAR inh: -0.7; hcDAF12 agonist: -0.9; SMARCA2 act: 10.2*; hgDAF12 agonist: 0.0; ssDAF-12 act: -1.5

How did CNc1cnc(-c2ccc(F)c(F)c2F)cn1 do in these assays?
DAX1 StAR inh: 3.8*; hcDAF12 agonist: 1.9; SMARCA2 act: 4.8; hgDAF12 agonist: 12.1*; ssDAF-12 act: 0.5

Results for COC(=O)c1ccc2nc(-c3ccc(F)cc3)c(Cc3cccc(F)c3)n2c1 ?
DAX1 StAR inh: 0.3; hcDAF12 agonist: -2.8; SMARCA2 act: -1.4; hgDAF12 agonist: -1.5; ssDAF-12 act: -0.8

Results for Cc1ccc(Cn2c(/C=C/c3ccco3)nc3ccccc32)cc1 ?
DAX1 StAR inh: -0.1; hcDAF12 agonist: 6.3*; SMARCA2 act: 5.7; hgDAF12 agonist: 4.6; ssDAF-12 act: -0.5

What do the screens show for `O=C(Nc1nc2ccccc2[nH]1)C12CC3CC(CC(C3)C1)C2`?
DAX1 StAR inh: 1.5; hcDAF12 agonist: 5.8*; SMARCA2 act: 6.1; hgDAF12 agonist: 8.7; ssDAF-12 act: 0.3

What do the screens show for `O=C(C#Cc1ccccc1)Nc1ccccc1F`?
DAX1 StAR inh: 0.1; hcDAF12 agonist: 0.4; SMARCA2 act: 2.6; hgDAF12 agonist: 11.4*; ssDAF-12 act: -0.6

Results for CC1CCC2(CC1)CCN(CCCOC(=O)Nc1ccc3c(c1)OCO3)C2=O (stereo not drawn) ?
DAX1 StAR inh: -1.4; hcDAF12 agonist: -1.1; SMARCA2 act: -1.7; hgDAF12 agonist: 0.5; ssDAF-12 act: -1.4

Results for N=c1c2c(ccn1CCCc1ccccc1)Oc1ccc3ccccc3c1C2c1ccccc1 (stereo not drawn) ?
hcDAF12 agonist: 2.1; hgDAF12 agonist: 1.0; ssDAF-12 act: -1.2

Results for Nc1c(C(=O)O)sc2nc3c(cc12)CCCC3 ?
DAX1 StAR inh: 0.2; hcDAF12 agonist: 2.4; SMARCA2 act: -3.4; hgDAF12 agonist: 1.1; ssDAF-12 act: 0.9

How did O=C(/C(=C\c1ccccc1)c1nc2ccccc2[nH]1)c1ccc(Cl)cc1 do in these assays?
DAX1 StAR inh: 0.9; hcDAF12 agonist: 0.9; SMARCA2 act: -0.8; hgDAF12 agonist: 11.2*; ssDAF-12 act: -0.3

Results for C[C@@H]1CN([C@H](C)CO)C(=O)CCCn2cc(nn2)CO[C@H]1CN(C)S(=O)(=O)c1ccc(Cl)cc1 ?
DAX1 StAR inh: 0.5; hcDAF12 agonist: -0.5; SMARCA2 act: -3.0; hgDAF12 agonist: -1.2; ssDAF-12 act: -0.8

How did CCOC(=O)/C(C#N)=C/c1cn(CCOc2ccccc2)c2ccccc12 do in these assays?
DAX1 StAR inh: -0.2; hcDAF12 agonist: -1.4; SMARCA2 act: 0.3; hgDAF12 agonist: 1.3; ssDAF-12 act: 6.7*

Results for COc1ccc(C(=O)Nc2cnc3ccccn3c2=O)cc1 ?
DAX1 StAR inh: 3.0; hcDAF12 agonist: 1.2; SMARCA2 act: 0.8; hgDAF12 agonist: 11.7*; ssDAF-12 act: -0.3

What do the screens show for `CN(C)c1nc(-c2ccccc2)ncc1S(=O)(=O)c1ccccc1`?
DAX1 StAR inh: 4.0*; hcDAF12 agonist: -1.7; SMARCA2 act: -1.4; hgDAF12 agonist: 1.9; ssDAF-12 act: -0.1

How did Cc1cc(=O)n2[nH]c(-c3ccc(Cl)cc3)cc2n1 do in these assays?
DAX1 StAR inh: 2.9; hcDAF12 agonist: 1.8; SMARCA2 act: 7.8*; hgDAF12 agonist: 9.8; ssDAF-12 act: 0.2

What do the screens show for `NC(=S)N/N=C/c1c[nH]c2ccccc12`?
DAX1 StAR inh: -0.5; hcDAF12 agonist: 4.9; SMARCA2 act: -2.9; hgDAF12 agonist: 0.8; ssDAF-12 act: 1.8*

Results for O=C(CC1CCCC1)NNC(=O)c1ccccc1O ?
DAX1 StAR inh: 0.1; hcDAF12 agonist: -0.1; SMARCA2 act: -3.3; hgDAF12 agonist: 5.1; ssDAF-12 act: 1.3*

How did O=C(O)C1C2C=CC(C2)C1C(=O)N1CCc2ccccc21 (stereo not drawn) do in these assays?
DAX1 StAR inh: -0.6; hcDAF12 agonist: 5.6*; SMARCA2 act: -3.3; hgDAF12 agonist: 2.8; ssDAF-12 act: 0.4

What do the screens show for `CCC(CO)Nc1ccn2nc(-c3cccc(Cl)c3)cc2n1` (stereo not drawn)?
DAX1 StAR inh: 3.9*; hcDAF12 agonist: 3.7; SMARCA2 act: 2.1; hgDAF12 agonist: 12.6*; ssDAF-12 act: -0.3

How did Cc1ccc(C(=O)n2ccc3ccc(-c4ccc5ccn(Cc6ccccc6)c5c4)cc32)cc1 do in these assays?
DAX1 StAR inh: -0.1; hcDAF12 agonist: 6.2*; SMARCA2 act: -2.5; hgDAF12 agonist: 2.8; ssDAF-12 act: -0.3

Results for CCCCc1nc2cc(C(=O)N3CCCC3)ccc2o1 ?
DAX1 StAR inh: 4.0*; hcDAF12 agonist: 0.8; SMARCA2 act: 0.6; hgDAF12 agonist: 3.5; ssDAF-12 act: -0.7

High-throughput results deposited in PubChem by The Scripps Research Institute Molecular Screening Center.
